# L3MBTL1 block = blocks human L3MBTL1. Potency, µM (doses to about 57.1 µM), without a hit: at the top dose activity, negative = inhibition, most hits filed as inhibitors. 230,000 tested, 0.66% active. AlphaScreen L3MBTL1–H3K9me1 peptide binding; also: nearly all actives have a fitted effect of over 60% in size
# Target sequence (Q9Y468 whole entry, looked up): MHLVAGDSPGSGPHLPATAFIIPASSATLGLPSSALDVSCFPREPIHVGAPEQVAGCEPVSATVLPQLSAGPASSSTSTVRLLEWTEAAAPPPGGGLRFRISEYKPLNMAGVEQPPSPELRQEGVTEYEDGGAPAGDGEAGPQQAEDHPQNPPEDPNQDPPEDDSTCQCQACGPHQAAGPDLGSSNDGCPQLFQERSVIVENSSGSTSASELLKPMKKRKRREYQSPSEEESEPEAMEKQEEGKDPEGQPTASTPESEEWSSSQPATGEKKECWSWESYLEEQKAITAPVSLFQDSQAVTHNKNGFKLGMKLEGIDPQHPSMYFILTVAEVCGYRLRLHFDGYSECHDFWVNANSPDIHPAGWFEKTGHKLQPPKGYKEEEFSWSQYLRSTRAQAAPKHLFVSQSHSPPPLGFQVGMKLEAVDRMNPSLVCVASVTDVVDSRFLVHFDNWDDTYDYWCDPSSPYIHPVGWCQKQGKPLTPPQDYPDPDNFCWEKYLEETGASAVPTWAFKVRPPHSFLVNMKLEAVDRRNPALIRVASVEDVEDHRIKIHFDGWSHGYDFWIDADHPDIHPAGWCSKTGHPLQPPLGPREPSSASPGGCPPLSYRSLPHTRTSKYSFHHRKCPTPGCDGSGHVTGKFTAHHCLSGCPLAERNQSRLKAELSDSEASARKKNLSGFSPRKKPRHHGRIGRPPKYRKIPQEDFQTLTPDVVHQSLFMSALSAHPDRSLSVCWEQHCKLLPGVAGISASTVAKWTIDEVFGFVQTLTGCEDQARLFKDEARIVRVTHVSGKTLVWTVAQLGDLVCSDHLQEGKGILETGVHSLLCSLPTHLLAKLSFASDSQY
#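 AlphaScreen proximity signal between nickel-chelate acceptor and streptavidin donor beads (final 10 ug/mL) reports binding of 50 nM L3MBTL1 to 75 nM biotin-H3 K9me1 peptide; complex incubated with compounds 30 min at room temperature; cefsulodin titration as control.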
# BLM inh = inhibitors of human Bloom syndrome helicase BLM. recombinant BLM DNA unwinding, fluorescence dequenching. 350,000 tested, 0.2% active. Potency, µM (top dose mostly 56.1 µM), for inactives: at the top dose activity change, negative = inhibition, hits mostly inhibitors. P54132;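 also: plate controls were vehicle for no effect and no enzyme for full effect; nearly all actives have a fitted effect of over 35% in size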
# WRN inhibitor = WRN helicase (human) inhibition | Q14191 | WRN helicase unwinding, fluorescent forked duplex, kinetic | Potency, µM (highest dose often 114 µM), for inactives: at the top dose activity change, negative = inhibition, hits mostly inhibitors | 360,000 tested, 0.46% active | AID 651768; also: nearly all actives have a fitted effect of over 55% in size
#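 Kinetic red-fluorescence monitoring (525/598 nm) tracks WRN helicase activity after 100 nM fluorophore-quencher forked duplex and 2 mM ATP are added to 20 nM enzyme pretreated 15 min at room temperature with compound.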
# APE1 inh-1 = inhibitors of human APE1 endonuclease | AID 2517 | P27695 | Potency, µM (titrated, usually from 65.8 µM), for inactives: at the highest dose activity change, negative = inhibition, usual class: inhibitors | 350,000 tested, 0.35% active | recombinant APE1, TAMRA/BHQ-2 abasic DNA cleavage fluorescence;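 also: plate controls were vehicle for no effect and reference inhibitor for full effect; nearly all actives have a fitted effect of over 55% in size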
#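 Incision of a quenched TAMRA/BHQ-2 THF abasic-site duplex (50 nM) by 0.75 nM APE1, after 15 min compound preincubation, measured as fluorescence increase over three 60 s reads. Values normalized to buffer, DMSO and NSC13755 control wells.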
# RECQ1 inh = RECQ1 (human) helicase inhibition; P46063; RECQ1 DNA unwinding, red fluorescence kinetic read; Potency, µM (top dose mostly 57.3 µM), inactives show at the top dose activity, negative = inhibition, usual class: inhibitors; 240,000 tested, 0.54% active;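 also: plate controls were vehicle for no effect and no enzyme for full effect; nearly all actives have a fitted effect of over 30% in size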
#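 RECQ1T1 50 nM; forked duplex (20 bp + 30-nt ss tails) 200 nM, ATP 2 mM final; pH 8.0, 2 mM MgCl2, 2.5 ug/ml poly(dI-dC); 15 min compound preincubation; discontinuous kinetic read over 2 h at RT.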
# APE1 dye cs = DNA dye displacement counter-screen activity; shares compounds with APE1 inh-1; AID 2564; DNA fluorescent dye displacement counterscreen, fluorescence; 480 tested, 7% active; Potency, µM (titrated, usually from 28.5 µM), for inactives: at the top dose activity change, negative = inhibition, usual class: inhibitors;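 also: loss of thiazole orange fluorescence as the dye is displaced from duplex DNA; 0% = ThO with dsDNA and no compound and -100% = ThO without dsDNA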
# EndoIV counter = Endo IV (E. coli) inhibition counter-screen; AID 2565; 560 tested, 4% active; shares compounds with APE1 inh-1; Potency, µM (titrated, usually from 27.1 µM), without a hit: at the highest dose activity change, negative = inhibition, usual class: inhibitors; E. coli Endo IV, fluorogenic AP-site DNA cleavage;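 also: plate controls were uninhibited enzyme wells for no effect and no enzyme buffer wells for full effect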
# APE1 inh-2 = APE1 (human) endonuclease inhibition, confirmation. AID 2572. shares compounds with APE1 inh-1. 750 tested, 44% active. purified APE1, fluorogenic abasic-site DNA cleavage. Potency, µM (series often up to 57.1 µM), inactives show at the highest dose activity change, negative = inhibition, hits mostly inhibitors; also: nearly all actives have a fitted effect of over 30% in size
# APE1 FP = compounds that displace a DNA probe from human APE1. APE1 binding to TAMRA-labelled double-stranded DNA, fluorescence polarization displacement. 480 tested, 7% active. Potency, µM (series often up to 28.5 µM), without a hit: at the highest dose activity, negative = inhibition, hits mostly inhibitors. shares compounds with APE1 inh-1
# Active calls of the source: *; ? = inconclusive; . = no result shown; ! = not confirmed by another sample; [ ] = another dose, or the depositor's remark. Shown are actives, neighbours in structure and some others; about 0.92% of the full set was active somewhere. Calls follow the shape of the dose curve; as a rule, active = well fitted curve in the direction sought with a large enough effect; inconclusive = small, poorly fitted or top-dose-only effect, or another doubt; inactive = no such curve, though single readings can be large; an effect the other way counts as inactive or inconclusive. Unless noted, % is scaled to controls: 0 for no effect and ±100 for the full control effect; potency is read from the fitted curve at half-maximal effect.
SMILES,L3MBTL1 block,BLM inh,WRN inhibitor,APE1 inh-1,RECQ1 inh,others
O=C1NC(=S)NC(=O)C1=Cc1ccc(Br)s1,-6%,-3%,?,-2%,.,
CC(C)(O)[C@@H]1[C@H]2OC(=O)[C@@H]1[C@]1(O)C[C@H]3O[C@]34C(=O)O[C@H]2[C@]14C,.,.,.,1%,.,
COc1ccc(N2C(=O)/C(=C/c3ccc(C)o3)C(=O)NC2=S)c(OC)c1,-7%[2.29 µM],-12%,?,-9%,.,
Cc1ccc(N2C(=O)NC(=O)/C(=C/c3cnn(-c4ccc(C)cc4)c3)C2=O)cc1,0%,1%,-19%,1%,-5%,
Cc1ccc2nc3sc(=O)sc3nc2c1,.,-18%,.,0%,15%,
CCCN(CCC)CCc1ccc(O)c(O)c1,.,.,.,0%,-1%,
CC(=O)[C@H]1CC[C@H]2C3CC[C@H]4C[C@](C)(O)CC[C@]4(C)C3CC[C@]12C (stereo partly drawn),.,-3%,.,12%,-1%,
O=C1OC(c2cc(I)c(O)c(I)c2)(c2cc(I)c(O)c(I)c2)c2ccccc21,.,?,.,.,8.9µM*,
O=C(O)C(Cl)Br (stereo not drawn),.,.,.,17%,11%,
Nc1ccccc1C(=O)O,.,-11%,.,-1%,7%,
CSSC,.,.,.,-4%,8%,
O=C(N/N=C/C1C(=O)NC(=S)N(c2ccccc2)C1=O)c1cc(Br)c(O)c(Br)c1 (stereo not drawn),13µM*,1%,79µM*,-4%,?,
COC(=O)C1=C(c2ccc3ccccc3c2)C[C@@H]2CC[C@H]1N2C,5%,.,6%,14%,.,
O=C(OC1Cc2c(O)cc(O)cc2OC1c1cc(O)c(O)c(O)c1)c1cc(O)c(O)c(O)c1 (stereo not drawn),.,?,.,0.28µM*,1.6µM*,EndoIV counter=9%[57.1 µM];APE1 inh-2=0.089µM*
CC1Cc2ccccc2N1NC(=O)c1ccc(Cl)c(S(N)(=O)=O)c1 (stereo not drawn),-7%,-8%,4%,2.2µM*!,-5%,APE1 dye cs=1%[57.1 µM];EndoIV counter=18%[57.1 µM];APE1 inh-2=-10%;APE1 FP=8%[57.1 µM]
O=C(O)Cn1cc(/C=C2\C(=O)NC(=O)N(Cc3ccco3)C2=O)c2ccccc21,5µM*,77%,40µM*,7.9µM*,14µM*,APE1 dye cs=?;EndoIV counter=22%;APE1 inh-2=11µM*;APE1 FP=-3%
CCc1ccc(N2NC(=O)/C(=C/C=C/c3ccco3)C2=O)cc1,-10%,-15%,?,2%,-11%,
C/C=C1/C[C@@H](C)[C@](O)(CO)C(=O)OCC2=CCN3CC[C@@H](OC1=O)C23 (stereo partly drawn),.,-1%,.,?,22µM*,
O=C(O)CCn1cc(C=C2C(=O)NC(=O)NC2=O)c(-c2ccc(Br)cc2)n1,10%,4%,?,15%,-7%,
CCOC(=O)CBr,.,.,.,1%,-6%,
OCC[n+]1c2ccccc2nc2ccc(N3CCOCC3)cc21,?,?,-2%,-9%,13µM*,
CC(=O)[O-].CC(=O)[O-].CC(=O)[O-].[Cr+3],.,.,.,0%,4%,
COc1ccc(N2C(=O)/C(=C/c3ccc(OC)c(OC)c3)C(=O)NC2=S)cc1,5%,1%,-27%,-3%,.,
Cc1cccc(N2C(=O)NC(=O)/C(=C\c3ccc4c(c3)CCCN4Cc3ccccc3)C2=O)c1,-9%,-24%,237%[57.1 µM],11%,32µM*,
COc1ccc(OC)c(C(O)C(C)N)c1 (stereo not drawn),-9%,2%,6%,5%,6%,
SMILES,L3MBTL1 block,BLM inh,WRN inhibitor,APE1 inh-1,RECQ1 inh,others
CCOC(=O)c1c(/N=C/C2C(=O)NC(=S)NC2=O)sc2c1CCC2,-17%,-4%,56µM*,-4%,-9%,
NP(=O)(OCCCc1ccccc1)Oc1ccccc1Cl (stereo not drawn),2%,0%,3%,10%,.,
N#CC(=Cc1ccc(O)c(O)c1)C(N)=S,.,.,.,?,?,EndoIV counter=-8%[57.1 µM];APE1 inh-2=-25%
Cc1ccc(N2C(=O)NC(=O)/C(=C\c3cccn3C(C)(C)C)C2=O)cc1,-2%,-1%,3%,1%,4%,
O=C1c2ccccc2-c2cc3ccccc3cc21,.,.,9%,.,.,
CC1=NN(c2ccccc2)C(=O)C1/C=C1/C(=O)NC(=O)N(c2cccc(C)c2)C1=O (stereo not drawn),-1%,-3%,.,9%,2%,
O=C1NC(=S)NC(=O)C1=Cc1c(Cl)cccc1Cl,.,.,56µM*,.,.,
O=C1NC(=O)N(c2ccccc2)C(=O)/C1=C\C=C\c1ccccc1,?,-11%,32µM*,-2%,-14%,
CCCN1CCc2cccc3c2C1Cc1ccc(O)c(O)c1-3 (stereo not drawn),.,.,.,0%,-16%,EndoIV counter=-2%[57.1 µM];APE1 inh-2=-24%
C[N+](=O)[O-],.,.,.,4%,-1%,
C=C1C/C(=C/C)C(=O)O[C@@H]2CCN3CC=C(COC(=O)[C@]1(C)O)[C@H]23,.,-1%,4%,0%,3%,
Oc1cc(O)c2c(c1)OC(c1cc(O)c(O)c(O)c1)C(O)C2 (stereo not drawn),.,-27%,.,10µM*,35µM*,EndoIV counter=16%[57.1 µM];APE1 inh-2=5µM*
COc1cc(N2CCOCC2)ccc1/C=C1\C(=O)NC(=O)N(C2CCCCC2)C1=O,?,0%,79µM*,-3%,-17%,
NCC(O)c1cc(O)c(O)cc1F (stereo not drawn),?,.,4%,1.1µM*!,?,EndoIV counter=-2%[57.1 µM];APE1 inh-2=-20%
C/C1=C/C(=O)O[C@@H]2C[C@@H](CC[C@H](C)/C=C\CC1)O[C@@](O)(C1CSC(=O)N1)C2 (stereo partly drawn),.,-2%,.,-5%,11%,

# Source: PubChem
